IDE exosite FP: displaces the probe from the exo-site of human IDE; P14735; purified IDE, FL-6b probe fluorescence polarization; hits give low values; z-score at 20 µM; 6.3% of 17,000 active;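 active means z-score of -3 or lower, meaning strong loss of probe binding signal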;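 further: His-tagged human IDE residues 42-1019 made in E. coli with 30 nM FL-6b probe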
Target sequence (P14735 42-1019 limits assumed): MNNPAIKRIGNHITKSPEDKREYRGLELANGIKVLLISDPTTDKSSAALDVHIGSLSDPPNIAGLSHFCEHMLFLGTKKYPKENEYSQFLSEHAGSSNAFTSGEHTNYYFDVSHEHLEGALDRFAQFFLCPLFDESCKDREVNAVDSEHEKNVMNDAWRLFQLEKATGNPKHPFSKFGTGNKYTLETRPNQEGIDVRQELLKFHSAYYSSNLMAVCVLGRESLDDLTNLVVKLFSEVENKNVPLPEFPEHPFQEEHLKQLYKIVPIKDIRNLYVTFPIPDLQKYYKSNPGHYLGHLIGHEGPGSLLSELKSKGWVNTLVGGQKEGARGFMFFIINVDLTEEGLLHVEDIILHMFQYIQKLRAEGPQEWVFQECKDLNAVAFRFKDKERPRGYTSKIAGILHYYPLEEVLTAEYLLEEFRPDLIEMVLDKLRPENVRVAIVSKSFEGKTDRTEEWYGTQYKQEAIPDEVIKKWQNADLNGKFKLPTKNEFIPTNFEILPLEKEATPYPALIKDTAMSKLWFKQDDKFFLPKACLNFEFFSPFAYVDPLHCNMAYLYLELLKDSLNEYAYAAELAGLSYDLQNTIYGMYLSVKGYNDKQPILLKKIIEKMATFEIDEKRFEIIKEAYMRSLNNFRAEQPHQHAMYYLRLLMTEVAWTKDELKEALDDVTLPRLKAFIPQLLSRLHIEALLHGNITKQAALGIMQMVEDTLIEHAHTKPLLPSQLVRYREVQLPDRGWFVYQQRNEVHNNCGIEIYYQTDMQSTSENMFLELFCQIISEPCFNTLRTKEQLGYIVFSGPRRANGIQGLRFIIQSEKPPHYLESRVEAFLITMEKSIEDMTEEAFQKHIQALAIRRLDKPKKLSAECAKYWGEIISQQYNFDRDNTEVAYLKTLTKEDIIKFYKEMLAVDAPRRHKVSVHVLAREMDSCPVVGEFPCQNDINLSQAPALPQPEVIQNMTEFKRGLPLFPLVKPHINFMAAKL
Hits are given with their value; 0 = inactive. Shown is part of a subset that was picked to be rich in hits.

SMILES | IDE exosite FP
O=C(NC1CCCC1)N1CCCCN2[C@H](C1)[C@@H](c1ccc(-c3cncnc3)cc1)[C@@H]2CO | 0
COc1ccc(-c2ccc([C@H]3[C@@H](C#N)N(C(=O)C4CC4)[C@@H]3CO)cc2)cc1 | 0
O=C(CN1CCOCC1)N1CCCCN2[C@H](C1)[C@H](c1ccc(-c3ccccc3)cc1)[C@@H]2CO | 0
COc1cccc(-c2ccc([C@@H]3[C@@H](CO)N4CCCCN(C(=O)c5ccc(F)cc5)C[C@H]34)cc2)c1 | 0
O=C(c1cccc(F)c1)N1CC(=O)N2[C@@H](CO)[C@H](c3ccc(C#Cc4ccc(F)cc4)cc3)[C@@H]2C1 | 0
CN(C)C(=O)c1cccc(-c2cccc(-c3nc(C(=O)N4CCCCC4)cc4c3[C@@H](CCO)N([S@](=O)C(C)(C)C)C4)c2)c1 | 0
CC(C)N(C[C@H]1N[C@H](CO)[C@@H]1c1ccc(C2=CCCCC2)cc1)C(=O)CN(C)C | 0
CCC(=O)N1C[C@H](O)COC[C@H]2O[C@@H](CC(=O)NCc3ccc(Oc4ccccc4)cc3)CC[C@@H]21 | 0
COc1cccc(-c2ccc([C@@H]3[C@@H](CO)N4C(=O)CN(C(=O)C5CCOCC5)C[C@@H]34)cc2)c1 | -5.8
N#C[C@H]1[C@H](c2ccc(-c3cccnc3)cc2)[C@@H](CO)N1C(=O)C1CCOCC1 | 0
CC(C)[C@@H]1CCc2cnnn2COC[C@@H](Cc2ccccc2)NC1=O | 0
Cc1ccc(-c2ccccc2[C@H]2[C@@H](C#N)N(S(C)(=O)=O)[C@@H]2CO)cc1 | 0
CCCNC[C@H]1[C@@H](c2ccc(-c3cccc(C#N)c3)cc2)[C@@H](CO)N1C(C)=O | 0
OC[C@@H]1[C@@H](c2ccc(C#CC3(O)CCCC3)cc2)[C@H]2CN(Cc3cccnc3)CCCCN12 | 0
Cc1ccccc1-c1ccc([C@H]2[C@@H](CO)N3CCCCN(C(=O)c4cccnc4)C[C@@H]23)cc1 | -4.8
CCCNC(=O)N1[C@H](CO)[C@@H](c2ccccc2)C12CN(C(=O)C1CCCCC1)C2 | 0
COCC(=O)N1CC(=O)N2[C@H](CO)[C@@H](c3ccc(C#Cc4cccc(OC)c4)cc3)[C@H]2C1 | 0
C[C@@H]1CCCCO[C@@H](CN(C)S(C)(=O)=O)[C@H](C)CN([C@@H](C)CO)C(=O)c2cc(NC(=O)NC3CCCCC3)ccc2O1 | 0
COc1cccc(C#Cc2ccc([C@H]3[C@@H](CO)N4C(=O)CN(C(=O)Cc5ccccc5)C[C@@H]34)cc2)c1 | 0
O=C(CN1CCOCC1)N1CCCCN2[C@H](CO)[C@@H](c3ccc(C#Cc4ccccc4)cc3)[C@@H]2C1 | -6.2
CCC(=O)N1CC(=O)N2[C@H](C1)[C@H](c1ccc(C#CCC(C)C)cc1)[C@@H]2CO | 0
COc1ccc(-c2ccc(C3[C@H]4CNC[C@@H]3N4S(=O)(=O)Cc3ccccc3)cc2)cc1 (some centres not stated) | 0
O=C(c1cccnc1)N1CC(=O)N2[C@H](CO)[C@@H](c3ccc(-c4cccnc4)cc3)[C@@H]2C1 | 0
COc1ccc(-c2ccc([C@H]3[C@@H](C#N)N(C(=O)NC4CCCCC4)[C@@H]3CO)cc2)cc1 | 0
COc1cccc(-c2ccc([C@H]3[C@H]4CN(C(=O)c5cccnc5)CC(=O)N4[C@H]3CO)cc2)c1 | 0
SMILES | IDE exosite FP
N#C[C@H]1[C@H](c2ccc(-c3cncnc3)cc2)[C@@H](CO)N1C(=O)C1CCOCC1 | 0
O=C(Nc1cc(F)ccc1F)N[C@@H]1CC[C@H](CC(=O)N2CCc3ccccc3C2)O[C@@H]1CO | 0
CO[C@@H](C(=O)N(C)C[C@H]1OCc2ccccc2-c2ccccc2C(=O)N([C@@H](C)CO)C[C@@H]1C)c1ccccc1 | 0
O=C(NC1CCCC1)N1CCCCN2[C@H](CO)[C@H](c3ccc(-c4ccccc4)cc3)[C@H]2C1 | -5
N#C[C@@H]1[C@@H](c2ccc(-c3ccccc3F)cc2)[C@@H](CO)N1C(=O)C1CCC1 | 0
COc1cccc(-c2ccc([C@H]3[C@@H](CO)N4CCCCN(C(=O)c5ccc(F)cc5)C[C@@H]34)cc2)c1 | 0
COc1ccccc1NC(=O)N1CC(=O)N2[C@@H](CO)[C@@H](c3ccc(C#CC4CC4)cc3)[C@@H]2C1 | 0
CCC(=O)N1[C@H](CO)[C@H](c2ccccc2)[C@H]1CNC(=O)CN1CCOCC1 | 0
C/C=C/c1ccc([C@H]2[C@@H](C#N)N(C(=O)Cc3ccccn3)[C@H]2CO)cc1 | 0
C/C=C/c1ccc([C@@H]2[C@H]3CN(S(=O)(=O)c4ccc(F)cc4)CCCCN3[C@H]2CO)cc1 | 0
Cc1cccc(-c2ccc([C@@H]3[C@H]4CN(C(=O)c5cnccn5)CC(=O)N4[C@H]3CO)cc2)c1 | -15.9
CC(C)C#Cc1ccc([C@@H]2[C@@H](CO)N3C(=O)CN(C(=O)c4ccc5c(c4)OCO5)C[C@H]23)cc1 | 0
O=C(Cc1cccnc1)N1CC(=O)N2[C@H](CO)[C@H](c3ccc(-c4cccc(F)c4)cc3)[C@@H]2C1 | 0
CCCC#Cc1ccc([C@H]2[C@H](CO)N3CCCCN(Cc4ccncc4)C[C@@H]23)cc1 | 0
CC(=O)N1CC(=O)N2[C@H](CO)[C@@H](c3ccc(C#Cc4cccnc4)cc3)[C@H]2C1 | 0
O=C(C[C@H]1CC[C@@H]2[C@H](COC[C@H](O)CN2C(=O)Nc2cc(Cl)cc(Cl)c2)O1)N1CCOCC1 | 0
COCC(=O)N1CC(=O)N2[C@H](C1)[C@@H](c1ccc(C#CC3CCCCC3)cc1)[C@@H]2CO | -11
O=C(C[C@@H]1CC[C@@H]2NC[C@H](O)COC[C@H]2O1)NCc1ccc2c(c1)OCO2 | 0
CC(C)NC(=O)N1CCCCN2[C@@H](CO)[C@H](c3ccc(C#Cc4ccccc4F)cc3)[C@@H]2C1 | -12.7
C[C@@H]1CN([C@@H](C)CO)C(=O)c2cc(NC(=O)Nc3ccc4c(c3)OCO4)ccc2O[C@@H](C)CCCCO[C@@H]1CN(C)C(=O)CCCN(C)C | 0
CC(C)C#Cc1ccc([C@H]2[C@@H](CO)N3C(=O)CN(C(=O)c4ccccn4)C[C@H]23)cc1 | 0
C[C@@H](NC(=O)C[C@H]1C=C[C@@H](NC(=O)c2cccnc2)[C@@H](CO)O1)c1ccccc1 | 0
O=C(C[C@@H]1CC[C@H](NS(=O)(=O)c2ccccc2F)[C@H](CO)O1)NCCCN1CCOCC1 | 0
CN(C)C(=O)C[C@H]1C[C@H]2c3cc(NC(=O)Nc4ccc(F)cc4)ccc3O[C@H]2[C@@H](CO)O1 | 0
CN1CCN(C(=O)C[C@@H]2CC[C@H]3[C@H](COc4ccc(NC(=O)c5cccs5)cc4C(=O)N3C)O2)CC1 | 0
SMILES | IDE exosite FP
Cc1ccccc1-c1ccc([C@@H]2[C@@H](CO)N3C(=O)CN(C(=O)c4ccc(F)cc4)C[C@H]23)cc1 | 0
Cc1ccccc1S(=O)(=O)N1CCCCN2[C@H](CO)[C@H](c3ccc(-c4cncnc4)cc3)[C@H]2C1 | 0
O=C(Nc1ccccc1)N1CC(=O)N2[C@H](C1)[C@@H](c1ccc(-c3ccc(F)cc3)cc1)[C@@H]2CO | 0
O=C1CNC[C@@H]2[C@H](c3ccc(C#Cc4cccnc4)cc3)[C@@H](CO)N12 | 0
N#Cc1cccc(-c2ccc(C3[C@@H]4CN(Cc5ccccc5)C[C@H]3N4)cc2)c1 (some centres not stated) | 0
COc1ccccc1-c1ccc([C@H]2[C@@H](C#N)N(C(=O)C3CCC3)[C@H]2CO)cc1 | -5.02
CN(C)CC(=O)N1[C@H](C#N)[C@@H](c2ccccc2-c2ccccc2F)[C@@H]1CO | 0
CC(C)c1cn(CC[C@@H]2CC[C@@H](NS(=O)(=O)c3ccc(F)cc3)[C@@H](CO)O2)nn1 | 0
COCC(=O)Nc1ccc2c(c1)C(=O)N(C)[C@@H]1CC[C@@H](CC(=O)NCCCN(C)C)O[C@H]1CO2 | 0
C/C=C/c1ccc([C@@H]2[C@H](CO)N(C(=O)C3CCC3)C23CN(C(=O)NC(C)C)C3)cc1 | 0

Screening results as filed in PubChem BioAssay.
